Measurements from ChEMBL document CHEMBL1157539, “Thousands of chemical starting points for antimalarial lead identification” (Nature, 2010).

Assays:
Type in all cases: functional
[1] = system: Plasmodium falciparum; assay: GSK_TCMDC: Inhibition of Plasmodium falciparum 3D7 in whole red blood cells, using parasite LDH activity as an index of growth. Test compounds present at 2uM
[2] = system: Plasmodium falciparum; assay: GSK_TCMDC: Inhibition of Plasmodium falciparum Dd2 in whole red blood cells, using parasite LDH activity as an index of growth. Test compounds present at 2uM
[3] = system: HepG2; assay: GSK_TCMDC: Percent inhibition of human HepG2 cell line. Test compounds present at 10uM.

Row | Structure (SMILES) | Inhibition [1] | Inhibition [2] | Inhibition [3]
1 | CN1CCN(c2cccc(Nc3nccc(NCC(O)c4ccccc4)n3)c2)CC1 (configuration not stated) | 100% | 4% | 30%
2 | Cc1cc(C)c(NC(=O)NC2CCN(CCCCCNC(=O)/C=C/c3ccc(Cl)c(Cl)c3)CC2)c(C)c1 | 100% | 17% | 30%
3 | O=C(N[C@@H](CC1CCCCC1)C(=O)NC1CC1)c1ccc(O)c(-c2cccc(C(F)(F)F)c2)c1 | 99% | 47% | 0%
4 | O=C(Nc1ccc(Cl)cc1)c1ccc(CN2CCCN(Cc3ccsc3)CC2)cc1.O=C(O)C(F)(F)F | 88% | 1% | 48%
5 | CC[C@@H]([C@@H](Cc1cc2ccccc2s1)C(=O)N[C@@H](CCCCNC(=O)OCc1ccccc1)C(=O)Nc1ccccn1)N(O)C=O | 96% | 70% | 36%
6 | Cl.Clc1cnc2ccc3c(c2c1CCN1CCC(NCc2cc4c(cn2)OCCO4)CC1)OCCO3 | 92% | 18% | 3%
7 | CCCCCCNC[C@@H](O)[C@H](Cc1ccccc1)NC(=O)c1cc(NCC)cc(N2CCCCS2(=O)=O)c1.Cl | 100% | 98% | 5%
8 | O=C(NC1CCC1)C1CCN(C(c2ccc(Cl)cc2)c2ccc(Cl)cc2)CC1 | 95% | 70% | 6%
9 | CCN1CCN(c2ccc(NC(=O)c3cc4c(C)nn(-c5ccccc5)c4s3)cc2C)CC1 | 100% | 81% | 32%
10 | CC(Cc1ccc(OCCN2CCN(c3cccc(Cl)c3)CC2)cc1)NCC(O)c1cccc(C(F)(F)F)c1.Cl (configuration not stated) | 99% | 98% | 100%
11 | CCOc1ccc2[nH]c(C)cc(=NN=Cc3ccncc3)c2c1 | 99% | 78% | 8%
12 | Nc1c(Cl)cc(C(O)CNCCCCCOCCc2ccc3ccccc3n2)cc1Cl.O=C(O)/C=C/C(=O)O (configuration not stated) | 98% | 97% | 9%
13 | O=C(Nc1cccc(-c2cccc(-c3nc4cc(C(F)(F)F)ccc4[nH]3)c2)c1)c1cccnc1Cl | 95% | 58% | 56%
14 | CCn1c(-c2nonc2N)nc2c(-c3ccccc3)ncc(OCCCCNCCc3ncc[nH]3)c21.O=C(O)C(F)(F)F | 92% | 42% | 34%
15 | Fc1cccc(Cn2ncc3cc(Nc4ncnc5sc(C#Cc6ncc[nH]6)cc45)ccc32)c1 | 100% | 30% | 31%
16 | O=C(C=Cc1ccc(Cl)c(Cl)c1)NCCCCCN1CCC(CCNC(=O)C(c2ccccc2)c2ccccc2)CC1 | 90% | 43% | 61%
17 | O=C(Nc1ccc(N2CCN(Cc3c[nH]c4cc(F)ccc34)CC2)cc1)c1ccccc1-c1ccc(C(F)(F)F)cc1 | 85% | 7% | 20%
18 | COc1cc2c(cc1S(=O)(=O)c1ccc(NC(=O)c3ccc4ccccc4c3)cc1)CCN(C)CC2 | 99% | 28% | 2%
19 | Cn1cncc1C(=O)Nc1cccc(-c2ccc(-c3nc4ccccc4[nH]3)s2)c1 | 100% | 25% | 0%
20 | O=C(NC1CCN(CCC(NC(=O)c2ccccc2)c2ccc(Cl)c(Cl)c2)CC1)c1ccc(Cl)cc1 (configuration not stated) | 97% | 36% | 17%

Row | Structure (SMILES) | Inhibition [1] | Inhibition [2] | Inhibition [3]
21 | CC(=O)Nc1ncc(C(=O)Nc2cccc(-c3cccc(-c4nc5ccccc5[nH]4)c3)c2)s1 | 92% | 38% | 16%
22 | COc1ccc(NC(=O)c2ccc(Br)c(C)c2)cc1N1CCN(CCCCc2ccccc2)CC1.O=C(O)C(=O)O | 88% | 17% | 29%
23 | O=C(N[C@@H](Cc1ccccc1)C(=O)NC1CCCCCC1)c1ccc(O)c(-c2ccc(Cl)c(Cl)c2)c1 | 92% | 99% | 0%
24 | COc1ccc(Cl)cc1N1CCN(CCCNC(=O)c2ccc(-c3nc4cc(Cl)c(F)cc4[nH]3)c(F)c2)CC1 | 100% | 91% | 21%
25 | COc1ccc(-c2csc(N(CCCN(C)C)C(=O)c3cc4c(C)nn(-c5ccccc5)c4s3)n2)cc1.Cl | 100% | 16% | 100%
26 | COc1ccccc1C1CCN(CCCCNC(=O)c2ccc(NC(=O)c3ccc(Cl)cc3)cc2)CC1 | 95% | 12% | 21%
27 | COC(=O)c1c(NC(=O)c2cccc(C(F)(F)F)c2)sc2c1CCN(Cc1ccccc1)C2.Cl | 84% | 61% | 9%
28 | Cc1ccc(NC(=O)c2cnc(N3CCN(c4ccncc4)CC3)c(Cl)c2)cc1.O=C(O)C(F)(F)F | 94% | 24% | 25%
29 | O=C(/C=C/c1ccc(Cl)c(Cl)c1)NCCCCCCN1CCN(C(=O)Nc2cc(Cl)nc(Cl)c2)CC1 | 100% | 0% | 15%
30 | O=C(/C=C/c1ccc(Cl)c(Cl)c1)NC1CCC(CN2CCC(c3c[nH]c4ccncc34)CC2)CC1 (configuration not stated) | 100% | 96% | 16%
31 | Cc1cc(N)cc2nc(-c3ccc(N)cc3)[nH]c12 | 96% | 75% | 0%
32 | O=C(Nc1cccc(CN2CCCN(Cc3cccc(F)c3)CC2)c1)c1ccc(Cl)c(Cl)c1.O=C(O)C(F)(F)F | 85% | 6% | 28%
33 | CCOC(=O)c1ccc(NC(=O)N[C@@H](Cc2ccc(O)cc2)C(=O)NC2CCN(Cc3ccc4c(c3)OCO4)CC2)cc1.O=C(O)C(F)(F)F | 86% | 24% | 0%
34 | CC1(C)CCCN(C(=O)c2cccc(-n3nc(-c4ccc(Cl)cc4)cc3N)c2)C1 | 100% | 98% | 13%
35 | Cc1cc2ncn(-c3nccc(NCc4cccnc4)n3)c2cc1C.O=C(O)C(F)(F)F | 99% | 98% | 0%
36 | CC(C)=CCN1CCC(C(=O)Nc2ccc(-c3nc4ccccc4[nH]3)cc2)CC1 | 95% | 0% | 0%
37 | CCOc1ccc2c(=NN=Cc3cccc(OC)c3)cc(C)[nH]c2c1 | 97% | 81% | 38%
38 | Cc1cccc(CCNC(=O)c2cc(Br)cc(N3CCN(c4ccncc4)CC3)c2)c1.O=C(O)C(F)(F)F | 96% | 53% | 48%
39 | O=C(NCCCCCN1CCC(c2c[nH]c3ccccc23)CC1)c1ccc(-c2cccnc2)cc1 | 89% | 10% | 29%
40 | Br.Cn1c(=N)n(CC(=O)OCc2ccc(OCc3ccccc3)cc2)c2ccccc21 | 100% | 74% | 5%

Row | Structure (SMILES) | Inhibition [1] | Inhibition [2] | Inhibition [3]
41 | COc1ccc(NC(=O)[C@H](CC(C)C)Nc2cc(C)nc(NCCc3ccccc3OC)n2)cc1.O=C(O)C(F)(F)F | 99% | 68% | 9%
42 | Cc1cccc2nc(-c3cccc(-c4cccc(CNCCNC(=O)c5ccnn5C)c4)c3)[nH]c12.O=C(O)C(F)(F)F | 100% | 71% | 26%
43 | Cc1noc(C)c1-c1ccc2c(Nc3ccc(C#N)cc3)c(C(N)=O)cnc2c1 | 97% | 73% | 6%
44 | CC(=O)c1cccc2[nH]c(C(=O)NC3CCC(CCN4CCc5ccc(C#N)cc5C4)CC3)cc12.Cl (configuration not stated) | 96% | 0% | 12%
45 | O=C(Nc1ccc(-c2cccc(-c3nc4cc(C(F)(F)F)ccc4[nH]3)c2)cc1)c1cccnc1 | 100% | 24% | 74%
46 | COc1ccc2c(c1)OC(C)(C)CC2=NOS(=O)(=O)c1ccc(C)cc1 | 97% | 12% | 10%
47 | Cc1ccccc1C1CCN(C2CCC(NC(=O)/C=C/c3ccccc3C(F)(F)F)CC2)CC1 (configuration not stated) | 83% | 6% | 63%
48 | CCN(CC)CCCn1c(N)c(-c2nc3ccccc3[nH]2)c2nc(C#N)c(C#N)nc21 | 100% | 99% | 8%
49 | O=C(N[C@@H](Cc1ccccc1)[C@H](O)CNCCC(F)(F)F)c1cccc(OCC2CC2)c1 | 98% | 95% | 0%
50 | Cc1ccc(NC(=O)c2ccc(CN3CCCN(Cc4cccc(O)c4)CC3)cc2)cc1C.O=C(O)C(F)(F)F | 98% | 25% | 33%
51 | Cc1cc(=NN=Cc2ccccn2)c2cc(C(F)(F)F)ccc2[nH]1 | 100% | 100% | 0%
52 | COc1ccc2nccc([C@@H](O)CN3CCC(NCc4nc5cc(F)c(F)cc5[nH]4)CC3)c2c1.O=C(O)C(=O)O | 96% | 36% | 12%
53 | Cl.N#Cc1ccc2c(c1)CCN(CCC1CCC(Nc3ncnc4ccccc34)CC1)C2 (configuration not stated) | 100% | 96% | 65%
54 | Cc1[nH]c(C)c(-c2ccc(-c3ccccc3F)nc2)c(=O)c1Cl | 97% | 97% | 7%
55 | CN(CCC1CCN(C(=O)/C=C/c2ccc(Cl)c(Cl)c2)CC1)C1CCC(c2c[nH]c3ccccc23)CC1 (configuration not stated) | 87% | 9% | 57%
56 | COc1ccc2cc(-c3nc(-c4c(Cl)cccc4Cl)[nH]c3-c3ccnc(NCCC4CCCN4C)c3)ccc2c1.O=C(O)C(F)(F)F (configuration not stated) | 100% | 82% | 11%
57 | CS(=O)(=O)Nc1cccc(-c2cnc3[nH]cc(-c4cc(N)cc(C(=O)O)c4)c3c2)c1 | 96% | 96% | 40%
58 | COc1ccc(CCNC(=O)c2cnc3c(c2)nc(-c2c[nH]c(-c4ccccc4)n2)n3CCc2c[nH]cn2)cc1 | 96% | 70% | 16%
59 | O=C(Nc1ccc(S(=O)(=O)N2CCOCC2)cc1)c1cc(-c2cc(Cl)ccc2O)n[nH]1 | 96% | 59% | 40%
